The structures appear in SMILES notation. Results filed as inconclusive are left out. The source made the active and inactive calls. Calls follow the shape of the dose curve; as a rule, active = well fitted inhibition curve with a large enough effect; inconclusive = small, poorly fitted or top-dose-only effect; inactive = no such curve, though single readings can be large or run the other way.

The assay in a line: qHTS assay for measurement of the activity of small molecule inhibitors on Zika virus induced Caspase-3 activity in human iPSC derived neural progenitor cells (hNPCs) (AID 1224857). Also: nearly all actives have a fitted effect of over 65% in size. As to conditions: hNPCs ZIKV-induced caspase-3/7, Caspase-Glo luminescence, 6 h; series mostly up to 45.7 µM. The method in brief:
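In medium with heparin 2 ug/ml and cyclopamine 2 uM, hNPCs (350 cells/well) received compound for one hour and then Zika virus at 2 FFU/cell; caspase activity was measured by Caspase-Glo 3/7 luminescence 6 h post-infection.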
On the technique in general: qHTS replaces the single test concentration by a dilution series.
As to `CC(=O)c1ccc2c(c1)N(CCCN1CCC(CCO)CC1)c1ccccc1S2`, the outcome was inactive.

Take `CC(=O)O[C@H]1C[C@@H]2CC[C@@H]3[C@H](CC[C@@]4(C)[C@H]3C[C@H]([N+]3(C)CCCCC3)[C@@H]4OC(C)=O)[C@@]2(C)C[C@@H]1[N+]1(C)CCCCC1`: the result was inactive.

Consider `C[C@]12CC[C@@H]3c4ccc(O)cc4CC[C@H]3[C@@H]1CC[C@@H]2O`, for which the molecule was classed as inactive.

`CCCCOc1ccc(C(=O)CCN2CCCCC2)cc1`: the molecule was called inactive.

On to `COc1ccc(/C=C/C(=O)c2ccc(OC)cc2OC)cc1`, for which the molecule was called inactive.

`O=C(CCCN1CCC(O)(c2ccc(Br)cc2)CC1)c1ccc(F)cc1`: the outcome was inactive.

In the case of `CCCCCCCCCCOCC(O)CN` (stereo unspecified), the molecule was classed as inactive.

With `C1CCc2nnnn2CC1`, the outcome was inactive.

Take `CCCCc1nc(Cl)c(CO)n1Cc1ccc(-c2ccccc2-c2nn[nH]n2)cc1`: the outcome was inactive.

In the case of `CCN(CC)CCOc1ccc(C(O)(Cc2ccc(Cl)cc2)c2ccc(C)cc2)cc1` (stereo unspecified), the outcome was inactive.

For the molecule `CCN(CCCc1ccccc1)CCCc1ccccc1`, the outcome was inactive.

For the molecule `CCC(NC(C)C)C(O)c1ccc(O)c(O)c1` (stereo unspecified), the outcome was inactive.

As for `CCCCC1=NC2(CCCC2)C(=O)N1Cc1ccc(-c2ccccc2-c2nn[nH]n2)cc1`, the molecule was classed as inactive.

In the case of `CCOC(=O)c1cccc(N)c1`, the call was inactive.

Turning to `CO/N=C1\CN(c2nc3c(cc2F)c(=O)c(C(=O)O)cn3C2CC2)CC1CN` (stereo unspecified), the outcome was inactive.

Regarding `CCCCCCCCCCCCCCCC[N+](C)(C)CC`, the outcome was inactive.

Regarding `CCOC(=O)COc1ccc2c(C)c(CCN(CC)CC)c(=O)oc2c1Cl`, the result was inactive.

As for `Nc1ccc(C(=O)O)cc1`, the molecule was classed as inactive.

As for `N[C@H](CO)C(=O)O`, the result was inactive.

As to `COc1cc(C(=S)N2CCOCC2)cc(OC)c1OC`, the result was inactive.

As to `C=C1C(=C/C=C2\CCC[C@]3(C)[C@@H]([C@H](C)/C=C/[C@@H](O)C4CC4)CC[C@@H]23)C[C@@H](O)C[C@@H]1O`, the molecule was classed as inactive.

Consider `CCOC(=O)n1ccn(C)c1=S`, for which the outcome was inactive.

Regarding `N[C@@H](Cc1cnc[nH]1)C(=O)O`, the molecule was classed as inactive.

Regarding `O=S1(=O)c2cccc3cccc(c23)N1CCCN1CCN(c2ccc(F)cc2)CC1`, the result was inactive.

For the molecule `CCCCOc1ccc(OCCCN2CCOCC2)cc1`, the outcome was inactive.

As for `CN1CCC(=C2c3ccccc3Sc3ccccc32)CC1`, the call was inactive.

`CN(C/C=C/c1ccccc1)Cc1cccc2ccccc12`: the molecule was called inactive.

In the case of `NC(=O)CC[C@@H]1NC(=O)[C@H](Cc2ccccc2)NC(=O)[C@H](Cc2ccc(O)cc2)NC(=O)CCSSC[C@@H](C(=O)N2CCC[C@H]2C(=O)N[C@@H](CCCN=C(N)N)C(=O)NCC(N)=O)NC(=O)[C@H](CC(N)=O)NC1=O`, the result was inactive.

As to `CC(C)C[C@H]1C(=O)N2CCC[C@H]2[C@]2(O)O[C@](NC(=O)[C@@H]3C=C4c5cccc6[nH]c(Br)c(c56)C[C@H]4N(C)C3)(C(C)C)C(=O)N12`, the molecule was classed as inactive.

Take `O=C(COc1ccc(Cl)cc1)N1CCN(Cc2ccc3c(c2)OCO3)CC1`: the molecule was classed as inactive.

On to `CCCCCCC[N+](CC)(CC)CCCCc1ccc(Cl)cc1`, for which the molecule was called inactive.

Take `C[C@]12CCC(=O)C=C1[C@@H]1C[C@@H]1[C@H]1[C@@H]3[C@@H]4C[C@@H]4[C@@]4(CCC(=O)O4)[C@@]3(C)CC[C@@H]12`: the result was inactive.

Turning to `C[C@@H]1CN(CCCn2c3ccccc3c3ccccc32)C[C@H](C)N1`, the result was inactive.

As for `O=C(O)c1cc2cc(Cc3cccnc3)ccc2o1`, the result was inactive.

Turning to `CCCSS/C(CCO)=C(\C)N(C=O)Cc1cnc(C)nc1N`, the molecule was classed as inactive.

Regarding `NCCc1ccn[nH]1`, the molecule was called inactive.

Source of the values: PubChem BioAssay (NCATS).
